Only some compounds are listed: those with a hit (about 2.8% of all), similar ones and a draw of the others.
Fam108B inh: mouse Fam108B serine hydrolase inhibitors, primary screen, counter-screen for RBBP9 inhibitor project, biochemical, fluorescence polarization; recombinant Fam108B, FP-Rh probe fluorescence polarization; inhibition, % at 9.51 µM; 300,000 compounds, 0.33% hits; AID 1947, 2009;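 active means inhibition above the screen mean inhibition plus 3 SD, computed separately per campaign, cut at about 18% in these data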;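 further: inhibitors lower polarization as less probe binds the enzyme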
PAFAH2 inh: PAFAH2 enzyme inhibitors, primary screen, biochemical, fluorescence polarization, human. inhibition, % at 3.39 µM. 340,000 compounds, 0.99% hits. Platelet-activating factor acetylhydrolase 2, cytoplasmic (Homo sapiens), Q99487. recombinant PAFAH2, FP-rhodamine activity probe;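 active means inhibition above the mean over all tested compounds plus 3 SD, cut at about 30% in these data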;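 further: inhibitors block probe labeling of enzyme so polarization drops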
PAFAH1B3 inh: PAFAH1B3 enzyme inhibitors, primary screen, biochemical, fluorescence polarization, human | 340,000 compounds, 0.28% hits | inhibition, % at 3.39 µM | recombinant PAFAH1B3, FP-rhodamine probe;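 active means inhibition above the screen-wide average of all tested compounds plus 3 SD, cut at about 25% in these data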
PME-1 inh: PME-1 inhibitors via competitive probe labeling, primary screen, biochemical, fluorescence polarization, FP-Rh probe, HTS; 320,000 compounds, 0.53% hits; recombinant PME-1; Protein phosphatase methylesterase 1 (Homo sapiens), Q9Y570; inhibition, % at 5.9 µM;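 active means inhibition above the campaign mean of all compounds plus 3 SD, cut at about 26% in these data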;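 further: competitive labeling of PME-1 active site by serine hydrolase directed probe; inhibitors block probe labeling so polarization falls and inhibition rises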
Target sequence (Q9Y570 whole entry, looked up): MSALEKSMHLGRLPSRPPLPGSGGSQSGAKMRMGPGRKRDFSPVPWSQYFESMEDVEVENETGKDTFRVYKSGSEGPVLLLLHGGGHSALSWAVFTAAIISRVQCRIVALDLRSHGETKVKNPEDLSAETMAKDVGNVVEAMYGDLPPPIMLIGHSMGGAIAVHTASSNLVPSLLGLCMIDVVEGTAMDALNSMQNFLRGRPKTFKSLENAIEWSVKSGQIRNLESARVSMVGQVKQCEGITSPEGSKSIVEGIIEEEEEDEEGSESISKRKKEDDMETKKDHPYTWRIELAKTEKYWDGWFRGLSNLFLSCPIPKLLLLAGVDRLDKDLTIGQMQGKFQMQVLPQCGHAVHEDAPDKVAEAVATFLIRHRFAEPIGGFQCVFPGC
PAFAH1B2 FP inh: PAFAH1B2 enzyme inhibitors, primary screen, biochemical, fluorescence polarization, human | 340,000 compounds, 1.2% hits | recombinant PAFAH1B2, FP-rhodamine activity probe | AID 492953, 2010 | inhibition, % at 3.39 µM;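 active means inhibition above the mean of all tested compounds plus 3 SD, cut at about 24% in these data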
Target sequence (P68402 whole entry, looked up): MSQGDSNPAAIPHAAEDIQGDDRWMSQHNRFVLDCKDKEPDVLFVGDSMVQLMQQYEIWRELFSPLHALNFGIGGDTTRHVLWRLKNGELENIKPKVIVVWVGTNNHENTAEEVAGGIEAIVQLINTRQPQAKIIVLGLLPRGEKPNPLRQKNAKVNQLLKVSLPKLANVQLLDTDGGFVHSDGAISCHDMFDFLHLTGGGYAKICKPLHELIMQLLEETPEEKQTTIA
pPAFAH inh: pPAFAH enzyme inhibitors, primary screen, biochemical, fluorescence polarization, human; Platelet-activating factor acetylhydrolase (Homo sapiens), Q13093; recombinant pPAFAH, FP-rhodamine probe fluorescence polarization; inhibition, % at 3.39 µM; 330,000 compounds, 1.5% hits;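 active means inhibition above the mean inhibition across the screen plus 3 SD, cut at about 25% in these data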;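 further: inhibitors block binding of the rhodamine activity-based probe so polarization drops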
pPAFAH FP conf: pPAFAH (PLA2G7) enzyme inhibitors, confirmation, biochemical, fluorescence polarization, human; shares compounds with pPAFAH inh; recombinant pPAFAH, FP-Rh probe fluorescence polarization; inhibition, % at 3.39 µM; 2,300 compounds, 72% hits; AID 463230, 2010;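 active means mean inhibition of the triplicate above the hit cutoff set for the earlier primary screen, cut at about 25% in these data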
PAFAH2 confirm: PAFAH2 enzyme inhibitors, confirmation, biochemical, fluorescence polarization, human; AID 493030, 2011; 2,300 compounds, 65% hits; shares compounds with PAFAH2 inh; recombinant PAFAH2, FP-rhodamine activity probe; inhibition, % at 3.39 µM;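 active means mean inhibition over three repeats above a set limit taken from the earlier primary screen, cut at about 30% in these data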;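 further: inhibitor blocks binding of rhodamine activity probe so polarization falls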
Large screens that a line does not name were inactive (follow-up assays come after a bar, where shown).

Cc1c(N/C(=N/S(=O)(=O)c2ccc(Cl)cc2)c2ccccc2)c(=O)n(-c2ccccc2)n1C	pPAFAH inh 82 (no result: PAFAH2 inh, PAFAH1B3 inh, PAFAH1B2 FP inh) | pPAFAH FP conf inactive
CCOC(CNCc1cc(C)c2[nH]c3ccccc3c2c1C)OCC	none (no result: Fam108B inh, PME-1 inh, pPAFAH inh)
Cc1cc(C(=O)Nc2ccccc2C(=O)O)c(C)o1	none
O=c1oc(-c2cccs2)nc2ccccc12	PAFAH2 inh 56 | PAFAH2 confirm 35
COc1cc(/C=N/NC(=O)C(Cc2c[nH]c3ccccc23)NC(=O)OCC(C)C)cc([N+](=O)[O-])c1O (configuration not stated)	pPAFAH inh 37 | pPAFAH FP conf 31
CC(=O)Oc1ccc2nc(/C=C/c3ccccc3)oc(=O)c2c1	PAFAH2 inh 76 | PAFAH2 confirm 71
CNC(=O)c1cc(Oc2ccc(NC(=O)Nc3ccc(Cl)c(C(F)(F)F)c3)cc2)ccn1	none (no result: Fam108B inh)
COc1ccccc1NS(=O)(=O)c1ccc(C)c(C(=O)NC2CCN(Cc3ccccc3)CC2)c1	none (no result: Fam108B inh, PME-1 inh, pPAFAH inh)
O=C(CN(Cc1ccco1)C(=O)CNS(=O)(=O)c1ccc(Cl)cc1)NCc1ccco1	none
COC(=O)c1c(NC(=O)/C=C/C(=O)O)sc(C)c1-c1ccc(C)c(C)c1	pPAFAH inh 44 | pPAFAH FP conf 28
O=[N+]([O-])c1ccccc1/C=C/C=N/n1c(-c2ccccc2)n[nH]c1=S	none
CCCOc1cccc(-c2nc3ccccc3c(=O)o2)c1	PAFAH2 inh 64 | PAFAH2 confirm 59
Cc1ccccc1/C=N/Nc1nc2ccccc2[nH]1	none
O=C(COC(=O)C1C2CC3OC(=O)C1C3C2)Nc1ccc(Br)cc1 (configuration not stated)	PAFAH2 inh 79 | PAFAH2 confirm 71
Cc1cccc(OCCNC(=O)CCc2ccccc2)c1	none (no result: PAFAH2 inh, PAFAH1B3 inh, PAFAH1B2 FP inh)
NC(=O)c1cc([N+](=O)[O-])ccc1NCc1cnccn1	none
CC1CCC(NC(=O)COC(=O)C2CC3CCCC(C2)C3=O)CC1 (configuration not stated)	PAFAH2 inh 62 | PAFAH2 confirm 48
CC(=O)Oc1ccc2nc(-c3ccc(Br)o3)oc(=O)c2c1	PAFAH2 inh 46 | PAFAH2 confirm 45
CC(C)=CCC/C(C)=C/CC/C(C)=C/CC/C(C)=C/CC1=C(C)C(=O)c2ccccc2C1=O	none
O=C(c1cc(-c2ccc(Cl)cc2Cl)on1)N1CCN(C(=O)c2ccco2)CC1	PAFAH2 inh 65 | PAFAH2 confirm 41
O=C(COC(=O)c1ccc(F)c(S(=O)(=O)N2CCOCC2)c1)NCCc1ccc(F)cc1	PAFAH2 inh 30 (no result: Fam108B inh, PME-1 inh) | PAFAH2 confirm inactive
CC(c1ccco1)N(C(=O)c1ccccc1NS(=O)(=O)c1cc([N+](=O)[O-])ccc1Cl)c1ccccn1 (configuration not stated)	PAFAH2 inh 63 | PAFAH2 confirm 71
O=C(O)c1cc(O)c2c(c1)[C@H]([C@H]1c3cc(C(=O)O)cc(O)c3C(=O)c3c(O[C@@H]4O[C@H](CO)[C@@H](O)[C@H](O)[C@H]4O)cccc31)c1cccc(OC3O[C@H](CO)[C@@H](O)[C@H](O)[C@H]3O)c1C2=O (some centres not stated)	Fam108B inh 97, PAFAH2 inh 90, PAFAH1B3 inh 80, PME-1 inh 71, PAFAH1B2 FP inh 77, pPAFAH inh 94 | pPAFAH FP conf 99
CN(C)c1cccc(C(=O)Nc2cccc(F)c2)c1	none
O=C(N/N=C/c1ccncc1)c1ccc2c(c1)OCO2	pPAFAH inh 41 | pPAFAH FP conf inactive
O=C(COC(=O)c1ccccc1SCC(=O)N1CCCC1)Nc1ccc(OC(F)F)cc1	PAFAH2 inh 73 | PAFAH2 confirm 76
Cc1nc2c(C)cccn2c1/C(O)=C1\C(=O)C(=O)N(CCN(C)C)C1c1cccs1 (configuration not stated)	none (no result: Fam108B inh, PME-1 inh, pPAFAH inh)
O=C1CCCC2=C1C(c1cccc(O)c1)C1=C(N2)c2ccccc2C1=O (configuration not stated)	PAFAH2 inh 30 | PAFAH2 confirm inactive
O=c1oc(-c2cccs2)nc2sc3c(c12)CCCC3	PAFAH2 inh 42 | PAFAH2 confirm 38
COc1cc(NS(=O)(=O)c2ccc(Nc3nc(-c4cccc([N+](=O)[O-])c4)cs3)cc2)nc(OC)n1	PAFAH2 inh 43, pPAFAH inh 47 | pPAFAH FP conf 69 | PAFAH2 confirm inactive
O=C(C1CCCN1S(=O)(=O)c1cccc2nsnc12)N1CCCCCC1 (configuration not stated)	none
O=C(Nc1nc(-c2ccc(Cl)s2)cs1)c1ccncc1	none
COc1ccc(CN(C(C)=O)c2ccccc2C(=O)O)cc1	none
CCCCNC(=O)c1onc(CSc2ccccc2C)c1C(=O)O	PAFAH2 inh 30 | PAFAH2 confirm 35
Cc1ccc(C(=O)OCC(=O)Nc2ncc(C(F)(F)F)cc2Cl)cc1NC(=O)c1ccco1	PAFAH2 inh 36 | PAFAH2 confirm inactive
CCOC(=O)c1ccc(NS(=O)(=O)c2cc3c4c(c2)CCN4C(=O)CC3)cc1	none
O=C(NCCc1ccc(C(F)(F)F)cc1)C1CCC(=O)N(CCCc2ccccc2)C1 (configuration not stated)	PAFAH2 inh 53 | PAFAH2 confirm 53
COc1ccc(CC(=O)OCC(=O)Nc2ccc(F)cc2)cc1	none (no result: Fam108B inh, PME-1 inh, pPAFAH inh)
O=C(N/N=C/c1ccc(Cl)cc1)c1ccc2c(c1)OCO2	none
Cc1ccc(NC(=O)COC(=O)c2ccn(C)n2)cc1	PAFAH2 inh 68 | PAFAH2 confirm 63
O=C(O)C(Cc1ccccc1)N1C(=O)c2c(Cl)c(Cl)c(Cl)c(Cl)c2C1=O (configuration not stated)	PAFAH2 inh 32 | PAFAH2 confirm inactive
O=C(O)C(Cc1ccccc1)N1C(=O)c2ccccc2C1=O (configuration not stated)	none
COc1cc(-c2nnc(SCc3cc(=O)oc4cc(O)c(O)cc34)o2)cc(OC)c1OC	PAFAH2 inh 42, PAFAH1B3 inh 28, pPAFAH inh 59 | pPAFAH FP conf 75
CCCn1nnc(NC(=O)COc2ccc(Cl)cc2)n1	none
O=C(NCCc1ccc(Cl)cc1)C1CCN(S(=O)(=O)c2ccc(Br)s2)CC1	none
COCCN(C(=O)COC(=O)CCCc1c[nH]c2ccccc12)c1c(N)n(Cc2ccccc2)c(=O)[nH]c1=O	none (no result: Fam108B inh, PME-1 inh, pPAFAH inh)
O=C(NCCc1ccc(O)cc1)c1ccc(Cl)cc1	none
O=Nc1c(O)[nH]c2c(F)cccc12	none
